Results filed as inconclusive are left out. Entries that show only a call come without a potency. The source made the active and inactive calls. Calls come from the whole dose curve; as a rule, active = well fitted activation curve with a large enough effect; inconclusive = small, poorly fitted or top-dose-only effect; inactive = no such curve, though single readings can be large or run the other way.
Assay: qHTS Assay for Rab9 Promoter Activators: Initial hit validation from the primary screen
Conditions: Huh7 Rab9 promoter luciferase reporter, 24 h; series mostly up to 46.1 µM
Procedure, shortened: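 Huh7 cells stably carrying a Rab9 promoter–luciferase construct, plated in reduced-serum medium with 10% FBS, rested 2 h, then exposed to compounds in DMSO for 24 h at 37C. Luminescence read 10 min after adding Amplite luciferase reagent.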
Potency is the fitted concentration of half-maximal effect.

| Structure (SMILES) | Potency |
| --- | --- |
| O=CN1CCN(C(=O)c2ccccc2Cl)CC1 | inactive |
| Cc1ccc(S(=O)(=O)N2CCN(c3cnn(C)c(=O)c3Cl)CC2)cc1 | inactive |
| Nc1nc(SCCO)[nH]c(=O)c1NC(=O)c1ccco1 | inactive |
| Cc1c(C(O)CN2CCN(Cc3ccc4c(c3)OCO4)CC2)c2ccccc2n1C (stereo not drawn) | inactive |
| O=C(CSc1nnc(-c2ccc([N+](=O)[O-])cc2)o1)Nc1ccccn1 | 0.56 µM (active) |
| CCN(CC)S(=O)(=O)c1ccc(NCc2ccccn2)nc1 | inactive |
| CCCCn1c(CCNC(=O)c2cccs2)nc2ccccc21 | inactive |
| CC(C)(C)C(=O)N/C(N)=N/c1nc2ccccc2o1 | 0.628 µM (active) |
| O=C(C1COc2ccccc2O1)N1CCN(S(=O)(=O)c2ccccc2)CC1 (stereo not drawn) | inactive |
| CC1CCc2sc(C(=O)NNC(=S)NC3CC3)cc2C1 (stereo not drawn) | 19.9 µM (active) |
| Cc1nc2sc(C(=O)OC(C)C)c(N)c2c(C)c1C | 15.8 µM (active) |
| COCCNC(=O)Cn1nc(-c2ccccc2)c2ccccc2c1=O | inactive |
| CCc1cc(C(=O)Nc2ccccc2)cs1 | 2.81 µM (active) |
| CC(=O)[C@@H]1[C@@H](C(=O)c2ccc(C)cc2)[C@]2(C(=O)Nc3ccccc32)[C@H]2C=Cc3cc(F)ccc3N12 | inactive |
| CCOC(=O)C1(Cc2cccc(Cl)c2)CCCN(C(=O)CCSC)C1 (stereo not drawn) | inactive |
| COc1ccc2oc(=O)c(C(=O)NC(C)c3ccccc3)cc2c1 (stereo not drawn) | inactive |
| COC(=O)c1sccc1NC(=S)OC | inactive |
| CCN(Cc1nc2cc(Cl)ccc2c(=O)[nH]1)C(=O)C1CC(=O)N(c2cccc3ccccc23)C1 (stereo not drawn) | inactive |

From PubChem BioAssay AID493200 (National Center for Advancing Translational Sciences (NCATS), 2011)
